Measured values: PubChem BioAssay
Unmarked numbers belong to inactive results. The rule behind the calls is not given here.

What follows are compounds tested against Pantothenate synthetase (Mycobacterium tuberculosis (strain ATCC 25618 / H37Rv)) (UniProt P9WIL5) (assay: Recombinant Mtb pantothenate synthetase (PanC) inhibitors, coupled enzyme, confirmatory (AID 375;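 note: 0% = full reaction with vehicle and 100% = no enzyme background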)). Conditions: coupled enzyme assay; at 10 µM, active compounds read high.
Chain of Pantothenate synthetase (Mycobacterium tuberculosis (strain ATCC 25618 / H37Rv)) (P9WIL5 whole entry, looked up): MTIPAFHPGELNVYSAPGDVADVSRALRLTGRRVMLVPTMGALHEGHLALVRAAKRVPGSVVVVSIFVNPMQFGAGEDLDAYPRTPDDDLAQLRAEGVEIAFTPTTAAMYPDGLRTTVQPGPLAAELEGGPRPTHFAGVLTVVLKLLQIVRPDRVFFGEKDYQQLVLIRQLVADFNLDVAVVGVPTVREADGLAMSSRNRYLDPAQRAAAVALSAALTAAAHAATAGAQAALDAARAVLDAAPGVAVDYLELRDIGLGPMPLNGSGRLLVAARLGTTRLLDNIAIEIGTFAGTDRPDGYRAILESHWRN
`CCCCOC(=O)Nc1nccs1` was tested, and the inhibition was 9%. In the case of `Cc1ccc(C(=O)Nc2nc3c(s2)CCCC3)o1`, the inhibition is reported as 2%. In the case of `COc1cccc(C(=O)N2CCCC(c3nc(-c4cccs4)no3)C2)c1` (stereo not given), the inhibition is reported as 0%. With `N#Cc1c(NC(=O)CSc2nnnn2C2CCCC2)sc2c1CCCC2` the inhibition was 7%. For `Cc1ccc2c(c1)nnn2C1CCN(C(=O)NC23CC4CC(CC(C4)C2)C3)CC1`, the inhibition was 0%. Compound `CCOC(=O)c1ccc(NC(=O)CSc2n[nH]c(-c3ccncc3)n2)cc1` has an inhibition of 5%. In the case of `CCOC(=O)c1sc(NC(=O)CNC(=O)Cn2cnc3sc(C)c(C)c3c2=O)nc1C`, the inhibition is reported as 0%. `CCOc1ccc(-c2nc(C#N)c(N3CCN(C)CC3)o2)cc1` gave an inhibition of 2%. For `CCOC(=O)C1CCN(C(=O)c2c(-c3c(Cl)cccc3Cl)noc2C)CC1`, the inhibition was 0%. In the case of `COc1cccc2cc(C(=O)N3CCN(C45CC6CC(CC(C6)C4)C5)CC3)c(=O)oc12`, the inhibition is reported as 1%. For `CCOC(=O)c1cc2c(=O)n3cccc(C)c3nc2n(CCOC)c1=NC(=O)c1ccncc1`, the inhibition was 0%. `CS(=O)(=O)N1CCCC(C(=O)N2CCOCC2)C1` (stereo not given) was tested, and the inhibition was 6%. Work on `CC(C)OC(=O)C(C)(C)Oc1ccc(C(=O)c2ccc(Cl)cc2)cc1` yielded an inhibition of 0%. In the case of `COCCNC(=O)Cn1nc(C(F)(F)F)c(Br)c1C`, the inhibition is reported as 0%. Compound `Cc1noc(/C=C/N(C)C)c1S(=O)(=O)N1CCCC(C(=O)N2CCc3ccccc32)C1` (stereo not given) has an inhibition of 10%. `Cc1ccc(S(=O)(=O)C2(C(=O)Nc3cccnc3)CC2)cc1` showed an inhibition of 1%. `NC(=O)c1ccccc1NC(=O)CN1CCOCC1` showed an inhibition of 6%. In the case of `c1ccc(CC2CCN(C(c3cccs3)c3nnnn3C3CCCC3)CC2)cc1` (stereo not given), the inhibition is reported as 3%. `O=C(NCC(c1cccnc1)N1CCOCC1)c1cccs1` (stereo not given) was tested, and the inhibition was 0%. `O=S(=O)(c1ccccc1)N1CCSC1c1ccco1` (stereo not given) gave an inhibition of 3%. Work on `Cc1ccc(-c2cc(C(=O)NCc3ccc4c(c3)OCO4)no2)cc1` yielded an inhibition of 0%. With `Cc1ccc2c(c1C)NC(=O)C2(O)CC(=O)c1ccc2c(c1)OCO2` (stereo not given) the inhibition was 0%. `S=C(c1ccc(N2CCOCC2)cc1)N1CCCCC1` gave an inhibition of 2%. `Cc1nn(S(=O)(=O)N2CCCCC2)c(C)c1Br` gave an inhibition of 0%. `CSc1nc(N)nc(SCCS(=O)(=O)c2ccc(Cl)cc2)c1C#N` showed an inhibition of 0%. `Cc1cc(C)n2nc(C(=O)NCc3ccco3)nc2n1` was tested, and the inhibition was 3%. `Cc1cc2cc(CN(CCCN3CCOCC3)C(=O)NC3CCCCC3)c(=O)[nH]c2cc1C` gave an inhibition of 2%. For `CC(=O)N1CCN(C(=O)COc2ccc(Br)cc2)CC1`, the inhibition was 0%. In the case of `N#Cc1c(NC(=O)c2ccc(Br)o2)n(-c2ccccc2)c2nc3ccccc3nc12`, the inhibition is reported as 2%. For `CCOc1ccccc1NC(=O)CC1Nc2cc(C)c(C)cc2NC1=O` (stereo not given), the inhibition was 0%. `CC1Cc2ccccc2N1C(=O)c1cccnc1` (stereo not given) showed an inhibition of 0%. With `Cc1ccc(CSC2=NCCN2C(=O)C2CC2)cc1` the inhibition was 2%. `O=C(c1cccnc1)N1CCN(Cc2ccc3c(c2)OCO3)CC1` gave an inhibition of 0%. In the case of `O=C(O)C1C2CCC(C2)C1C(=O)NCCCn1ccnc1` (stereo not given), the inhibition is reported as 12%. `COc1ccc(NC(=O)C2Cc3ccccc3C(=O)O2)cc1` (stereo not given) gave an inhibition of 0%. In the case of `CC(NC(=O)NCCCC(=O)O)(C(F)(F)F)C(F)(F)F`, the inhibition is reported as 0%. Compound `Cc1nn(-c2ccc(F)cc2)c2nc(N)c(C#N)c(-c3cccs3)c12` has an inhibition of 6%. Work on `c1ccc(CN2C3=NCCCN3c3ccccc32)cc1` yielded an inhibition of 0%. Compound `CC(C)c1cc(C(=O)Nc2cccnc2)no1` has an inhibition of 3%. Compound `O=C(NCc1cccnc1)c1ccccc1Br` has an inhibition of 7%.
